The list is not random: actives were taken first. Their share in the collection is about 1.3%.
Rce1 inh: inhibitors of yeast Ras-converting enzyme; Q03530; yeast membranes, quenched prenylated peptide cleavage fluorescence; calls only; 290,000 compounds, 0.27% hits;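 active = fall in fluorescence gain of 50% or more versus controls, with final raw signal at or below 3038400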
Target sequence (Q03530 whole entry, looked up): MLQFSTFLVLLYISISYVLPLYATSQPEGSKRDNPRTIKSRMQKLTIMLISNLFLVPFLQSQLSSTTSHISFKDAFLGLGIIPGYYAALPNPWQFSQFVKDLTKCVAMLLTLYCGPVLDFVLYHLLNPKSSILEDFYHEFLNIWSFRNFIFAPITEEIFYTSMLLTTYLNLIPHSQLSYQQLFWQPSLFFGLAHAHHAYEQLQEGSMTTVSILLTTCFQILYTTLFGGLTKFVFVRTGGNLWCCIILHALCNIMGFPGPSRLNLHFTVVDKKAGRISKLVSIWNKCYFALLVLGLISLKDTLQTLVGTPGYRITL
AI-2 QS mod: Vibrio harveyi AI-2 quorum sensing modulation; activity change, % at 7.5 µM; 300,000 compounds, 0.4% hits; Vibrio harveyi JMH597 AI-2 luminescence/OD600 ratio, 9 h; stronger effect = lower value; strain lacks LuxN and CqsS sensors; 0 = neutral-control median; in the data active = activity change below about -75%, passing the limit was not always enough;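 note: luminescence divided by OD600 gain over 9 h not by final OD600 alone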
C2C12 statin: protects C2C12 myotubes from simvastatin toxicity. 330,000 compounds, 0.78% hits. rescue of ATP level, % at 7.49 µM. AID 602340. ATP luminescence, 48 h; scaled: DMSO 0, geranylgeraniol control 100;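 active = mean ATP rescue above about 67%, or every replicate alone reaching that limit, limit read from the data, passing the limit was not always enough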;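 note: myotubes were challenged with 10 µM simvastatin during compound exposure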
HIF act: HIF pathway transcriptional activation; U2OS HRE-luciferase reporter, luminescence; normalized: DMSO 0%, desferrioxamine 100%; activation, % at 7.5 µM (by protocol); 300,000 compounds, 0.32% hits; AID 1910;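 active = mean activation of at least 10% of the iron chelator positive control signal, with at least half of replicates also reaching 10%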
PGC1a acetyl inh: modulators of PGC1a acetylation; U2OS PGC1a acetylation, AlphaScreen anti-acetyl-lysine; with virally co-expressed GCN5 acetyltransferase; inhibition, % at 15.6 µM; 350,000 compounds, 0.17% hits;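 active = every replicate shows inhibition of at least 40%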
A number is an active result; n = inactive; x = not tested or not shown; + = active, no number.

SMILES | Rce1 inh | AI-2 QS mod | C2C12 statin | HIF act | PGC1a acetyl inh
CCCCn1c(=O)c(C=Nc2cccnc2Cl)c(O)n(CCCCl)c1=O | + | n | x | n | x
C=CCn1c(O)c(C(C)=Nc2ccc(N(CC)CC)cc2)c(=O)[nH]c1=O | n | n | n | n | n
COC(=O)[C@@H]1[C@@H](CO)[C@@H]2Cn3c(ccc(-c4ccccc4OC)c3=O)[C@H]1N2Cc1ccccc1 | x | x | n | x | x
CCN(CC)CCNC(=O)c1c(O)c2ccccc2n(Cc2ccccc2)c1=O | n | n | n | n | n
C[C@@H]1O[C@@H](O[C@@H]2C=C3CCC4C(CC[C@]5(C)[C@@H](c6ccc(=O)oc6)CC[C@]45O)[C@@]3(C)CC2)[C@H](O)[C@H](O)[C@H]1O (stereo not given in full) | x | x | n | x | 60.1
CCC(=O)N1[C@@H]2Cn3c(ccc(-c4cccc(F)c4)c3=O)[C@H]1[C@@H](C(=O)OC)[C@@H]2CO | x | x | n | x | x
CC(=O)C1CCC2(O)C3CCC4=CC(=O)CCC4(C)C3CCC12C (stereo not given) | x | x | n | x | x
O=C(Cc1ccccn1)N1CCCCN2[C@H](CO)[C@H](c3ccc(C#Cc4ccccc4)cc3)[C@@H]2C1 | x | x | x | x | n
Clc1ccc(C[n+]2c(-c3ccccc3)cc(-c3ccccc3)cc2-c2ccccc2)cc1 | + | n | n | n | n
CCCN1[C@@H]2Cn3c(ccc(-c4cccc(C(=O)N(C)C)c4)c3=O)[C@H]1[C@@H](C(=O)OC)[C@@H]2CO | x | x | n | x | x
COc1ccc(OC)c(NC2=NCCCS2)c1 | n | n | x | 37.4 | n
OC(CN1CC=C(c2ccccc2)CC1)c1ccccc1 (stereo not given) | n | n | 84.1 | n | n
Nc1nonc1C(=O)N/N=C/c1ccc([N+](=O)[O-])o1 | n | -83.9 | x | n | x
COc1cccc(C(=O)C2CCCN(Cc3ccc4nsnc4c3)C2)c1 (stereo not given) | n | n | n | 242.7 | n
CCCCCn1c(N)c(C(=O)NCCN2CCOCC2)c2nc3ccccc3nc21 | n | n | n | n | n
O=C(Cc1cccnc1)N1CCCCN2[C@H](C1)[C@@H](c1ccc(/C=C/c3ccccc3)cc1)[C@@H]2CO | x | x | x | x | n
COC(=O)C1=C(c2ccc(F)cc2OCc2ccccc2)C[C@@H]2CC[C@H]1N2C(=O)NCc1ccc(Br)cc1 | x | x | 75.5 | x | n
CCN1[C@@H]2Cn3c(ccc(-c4ccc(OC)cc4)c3=O)[C@H]1[C@@H](C(=O)OC)[C@@H]2CO | x | x | n | x | x
C[C@@H]1O[C@@H](O[C@@H]2C=C3CC[C@@H]4C(CC[C@]5(C)[C@@H](c6ccc(=O)oc6)CC[C@]45O)[C@@]3(C)CC2)[C@H](O)[C@H](O)[C@H]1O (stereo not given in full) | x | x | n | x | 67.0
CC(=O)OC1C(O)C(C)OC(OC2C(OC(=O)C3CCC4C(C3)OC3(CC(OC(=O)/C=C/c5ccccc5)C(C)CO3)C43CO3)OC(C)C(O)C2OC(C)=O)C1O (stereo not given) | x | x | x | x | 77.7
COC(=O)[C@@H]1[C@@H](CO)[C@@H]2Cn3c(ccc(-c4ccncc4)c3=O)[C@H]1N2S(=O)(=O)c1ccccc1F | x | x | n | x | x
CC(=O)OC1(C)CC(C)C(=O)C(C(O)CC2CC(=O)NC(=O)C2)C1 (stereo not given) | x | x | 83.4 | x | 92.7
CC=Cc1ccc2n(c1=O)C[C@@H]1[C@@H](CO)[C@H](C(=O)N(C)C)N[C@H]21 (mixture of isomers) | x | x | n | x | n
CC(C)OCCCNC(=O)c1c(N)n(CC2CCCO2)c2nc3ccccc3nc12 (stereo not given) | + | n | x | n | n
COC(=O)C1=C(c2ccc(F)cc2OCc2ccccc2)C[C@@H]2CC[C@H]1N2C(=O)NCc1cccc(OC)c1 | x | x | n | x | x
SMILES | Rce1 inh | AI-2 QS mod | C2C12 statin | HIF act | PGC1a acetyl inh
COC(=O)C1=C(c2ccc(F)cc2OCc2ccccc2)C[C@@H]2CC[C@H]1N2C(=O)NCc1ccc(OC)cc1 | x | x | 83.9 | x | n
N/C(=N\[N+](=O)[O-])N/N=C/c1ccc(O)cc1 | n | n | n | n | n
CN(C)[C@@H]1C(=O)C(C(N)=O)=C(O)[C@@]2(O)C(=O)C3=C(O)c4c(O)ccc(Cl)c4[C@@](C)(O)[C@H]3C[C@@H]12 | n | -111.0 | n | n | n
CC12CN3CN(C1)CC(c1ccccc1)(C3)C2=O | n | n | 101.6 | n | n
COc1ccc(CCNC2(C#N)CCCCC2)cc1OC | x | x | n | x | 83.6
COc1ccc(CC2NCC(O)C2OC(C)=O)cc1 (stereo not given) | x | x | 113.8 | x | 92.1
Fc1ccc(C[n+]2c(-c3ccccc3)cc(-c3ccccc3)cc2-c2ccccc2)cc1 | n | n | x | n | x
C[C@@H]1C[C@@H]([C@H](O)CC2CC(=O)NC(=O)C2)C(=O)[C@@H](C)C1 | x | x | 172.9 | x | 72.7
CN(C)CCNC(=O)c1cccn(Cc2cc(C(F)(F)F)cc(C(F)(F)F)c2)c1=O | + | n | n | n | n
CC=Cc1ccc2n(c1=O)C[C@H]1[C@H](CO)[C@@H](C(=O)OC)[C@@H]2N1CC1CC1 (mixture of isomers) | x | x | n | x | x
CCCCCCn1c(N)c(C(=O)NCCN2CCOCC2)c2nc3ccccc3nc21 | n | n | 111.8 | n | n
CCCN1[C@@H]2Cn3c(ccc(-c4ccccc4)c3=O)[C@H]1[C@@H](C(=O)OC)[C@@H]2CO | x | x | n | x | x
COC(=O)[C@@H]1[C@@H](CO)[C@@H]2Cn3c(ccc(C4=CCCC4)c3=O)[C@H]1N2S(=O)(=O)c1cn(C)cn1 | x | x | n | x | x
COc1ccc(C#Cc2ccc([C@H]3[C@@H](CO)N4CCCCN(C(=O)Cc5cccnc5)C[C@@H]34)cc2)cc1 | x | x | x | x | n
C/C=C/c1ccc(C2[C@@H]3CN(C(=O)C4CCC4)C[C@H]2N3)cc1 (stereo not given in full) | x | x | x | x | n
COc1ccc(CC(=O)N2CCN(C)CC2)cc1 | n | n | n | n | n
COC(=O)C1=C(c2ccc(OC(F)(F)F)cc2)C[C@@H]2CC[C@H]1N2C(=O)NCCOc1ccc(OC)cc1 | x | x | 128.2 | x | n
OC1C2CN3CN(C2)CC1(c1ccccc1)C3 (stereo not given) | n | n | n | n | n
COC(=O)[C@H]1[C@H](CO)[C@H]2Cn3c(cccc3=O)[C@@H]1N2C(=O)C1CCC1 | x | x | n | x | x
O=C(CN1CCN(Cc2ccc(Cl)cc2)C1=O)N1CCC2(CC1)OCCO2 | n | n | 86.8 | n | n
OC(COCc1ccc(Cl)cc1)CN1CC=C(c2ccccc2)CC1 (stereo not given) | n | n | n | n | n
CC1=CC2OC3CC4OC(=O)C=CC=CC(C(C)O)OCC(O)C(C)CC(=O)OCC2(CC1O)C4(C)C31CO1 (stereo not given) | x | x | x | x | 80.9
C=CCn1c(=O)c(C=Nc2cccc([N+](=O)[O-])c2)c(O)n(CCCC)c1=O | n | n | n | n | n
O=C(O)[C@H]1[C@H](CO)[C@H]2Cn3c(ccc(-c4cccc(F)c4)c3=O)[C@@H]1N2CCc1ccccc1 | x | x | n | x | n
C=CCn1c(O)c(C(CC)=Nc2ccc(N(CC)CC)cc2)c(=O)[nH]c1=O | + | n | n | n | n

High-throughput results as filed in PubChem BioAssay.
